Where “and” joins values, the source holds several entries; their conditions need not be identical. Equal values may be shown once. The panel holds about 83,000 compounds, 20% with a hit somewhere; the sample as a whole holds those more often.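 Assay: single dose, 48 h. Readout: percent growth (0 = no net growth; negative = cell death). Active: <10.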 Values without a mark were called inactive. Calls of active or inactive are those of the source.
Tests used:
Test in all cases: NCI-60 one-dose screen, 48 h (100 = growth as untreated, 0 = no growth, -100 = all killed)
Details in all cases: 10 µM unless noted
HCT-15 colon = test system: HCT-15 colon
HT29 colon = test system: HT29 colon
SNB-75 CNS = test system: SNB-75 CNS
SNB-19 CNS = test system: SNB-19 CNS
U251 CNS = test system: U251 CNS
PC-3 prostate = test system: PC-3 prostate
SK-MEL-5 melanoma = test system: SK-MEL-5 melanoma
UACC-62 melanoma = test system: UACC-62 melanoma
LOX IMVI melanoma = test system: LOX IMVI melanoma
SK-MEL-28 melanoma = test system: SK-MEL-28 melanoma
SK-MEL-2 melanoma = test system: SK-MEL-2 melanoma
EKVX NSCLC = test system: EKVX NSCLC
SN12C renal = test system: SN12C renal
UO-31 renal = test system: UO-31 renal
TK-10 renal = test system: TK-10 renal
ACHN renal = test system: ACHN renal
CAKI-1 renal = test system: CAKI-1 renal
A498 renal = test system: A498 renal
CCRF-CEM leukemia = test system: CCRF-CEM leukemia
MOLT-4 leukemia = test system: MOLT-4 leukemia

Compound | growth (HCT-15 colon) | growth (HT29 colon) | growth (SNB-75 CNS) | growth (SNB-19 CNS) | growth (U251 CNS) | growth (PC-3 prostate) | growth (SK-MEL-5 melanoma) | growth (UACC-62 melanoma) | growth (LOX IMVI melanoma) | growth (SK-MEL-28 melanoma) | growth (SK-MEL-2 melanoma) | growth (EKVX NSCLC) | growth (SN12C renal) | growth (UO-31 renal) | growth (TK-10 renal) | growth (ACHN renal) | growth (CAKI-1 renal) | growth (A498 renal) | growth (CCRF-CEM leukemia) | growth (MOLT-4 leukemia)
COc1cc(C2CC(c3cc(OC)c(OC)c(OC)c3)=Nc3c(N)nc(N)nc3N2)ccc1Oc1nc(Nc2ccc(F)cc2)nc(N(C)C)n1 (stereo not given) | 4.98% (active) | 7.02% (active) | 55.9% | 70.7% | 56.4% | 33.8% | 36% | 83.6% | 10.3% | 74% | 82.7% | 67.5% | 78.5% | 40.3% | 99.8% | 68.1% | 52.3% | 118% | 26.7% | 6.97% (active)
CC1CCc2c(sc3nc(SCC(=O)c4cccc([N+](=O)[O-])c4)n(-c4ccccc4)c(=O)c23)C1 (stereo not given) | 73.6% | 67.9% | 85.8% | 59% | 17.6% | 82.1% | 82.6% | 91.9% | 53.7% | 101% | 94.6% | 88% | 57.1% | 91.5% | 72.3% | 31.3% | 12.4% | 115% | 61.8% | 60.2%
Nc1nc(-c2ccccc2)c(N=Nc2ccc(Cl)cc2Cl)s1 | -86% (active) | -60.4% (active) | -36.5% (active) | -18.1% (active) | -10.7% (active) | -1.78% (active) | -99.2% (active) | -49.5% (active) | -99.5% (active) | -55.8% (active) | -61.1% (active) | -30.5% (active) | -95% (active) | -20% (active) | -13.9% (active) | -31.2% (active) | -34.3% (active) | -16.8% (active) | -0.55% (active) | -24.6% (active)
CC(C)C[C@H](NC(=O)CNC(=O)C[C@H]1O[C@@H]2OC3(C)CC[C@H]4[C@H](C)CC[C@@H]([C@H]1C)[C@@]24O3)B(O)O | 33.1% | -43.6% (active) | -34.8% (active) | 28.2% | 17.4% | 9.34% (active) | -87.6% (active) | -81.2% (active) | -83.6% (active) | -34.4% (active) | -61.9% (active) | 27.3% | -39.2% (active) | 10.5% | 12.1% | 6.33% (active) | 15.8% | 21.1% | -12.4% (active) | 7.31% (active)
CCC(=O)c1cc(C(=O)OC)c2ccc3c4ccccc4ccc3n12 | 91.4% | 73.3% | 47% | 66.9% | 21.9% | 92.6% | 93.8% | 89.6% | 77.9% | 99.6% | 105% | 83.6% | 57.9% | 52.9% | 63.9% | 0.659% (active) | 42.7% | 136% | 97.8% | 94.8%
Cc1cc(C(NC(=O)CCCCCNc2cccc3c2C(=O)N(C2CCC(=O)CC2=O)C3=O)c2cccc(N(C)C)c2)c(O)c2ncccc12 (stereo not given) | 8.01% (active) | 28.6% | 32.9% | 10.1% | 17.6% | 7.35% (active) | -70.1% (active) | -6.03% (active) | 0.535% (active) | 10.7% | -1.61% (active) | 7.79% (active) | 10.2% | 8.84% (active) | 42.4% | 14.7% | 19.4% | 26.9% | -19.4% (active) | -0.125% (active)
CC(=O)Nc1cccc(-n2c(COc3ccc(Br)cc3)nc3ccccc32)c1 | 88.7% and 107% | 123% and 115% | 89% and 94.7% | 96.9% and 98.7% | 94.9% and 113% | 72.8% and 103% | 90.3% and 103% | 71.9% and 91.9% | 91.8% and 104% | 101% and 106% | 95.4% and 112% | 98.1% and 103% | 104% and 110% | 69.3% and 86.1% | 119% and 110% | 79.6% and 107% | 72.4% and 101% | 105% and 124% | 95.9% and 98.5% | 84.6% and 101%
O=C(N/N=C/c1ccc(Cl)o1)c1[nH]c2ccc(Br)cc2c1-c1ccccc1 | -33.9% (active) | -34.6% (active) | -32.9% (active) | 9.24% (active) | -89.9% (active) | 15.7% | -74.7% (active) | 3.42% (active) | -58.2% (active) | 2.44% (active) | 12.3% | 12% | -60.9% (active) | -34.5% (active) | -11.7% (active) | -46% (active) | -0.252% (active) | -25.6% (active) | -2.11% (active) | 3.03% (active)
N/C(=N\c1nc2ccccc2s1)NC(=O)Nc1ccccc1F | 25.7% | 5.46% (active) | -0.749% (active) | 28.9% | 11.2% | 33.3% | -0.0152% (active) | 25.3% | 27% | 57.3% | 11% | 37% | 26.4% | 34.3% | 38.4% | 47.8% | 18.6% | 78.4% | 5.96% (active) | 21.1%
c1ccc(CSc2nnc(-c3ccc4nc(-c5ccccc5)[nH]c4c3)o2)cc1 | 12.7% | 42.5% | -51.4% (active) | 16.3% | 4.61% (active) | 26.6% | 29.4% | 5.19% (active) | -43.6% (active) | -4.76% (active) | 57.5% | 57.3% | -48.3% (active) | 40.6% | -2.54% (active) | 1.16% (active) | -44.9% (active) | -8.46% (active) | 73.8% | 58.2%
COc1ccc(N=Nc2c(N)nn3c(-c4ccc(F)cc4)ccnc23)cc1 | 54% | 58.6% | 110% | 97.1% | 69.8% | 82.2% | 91.1% | 71.3% | 86.8% | 63.1% | 102% | 80.4% | 89% | 99.6% | 106% | 110% | 94.5% | 108% | 59.9% | 85.5%
O=C(Nc1ccc(F)cc1)Nc1nc2ccc([N+](=O)[O-])cc2s1 | 6.88% (active) | 4.5% (active) | -16.6% (active) | 15.1% | 6.53% (active) | 18.4% | -84% (active) | -5.55% (active) | 12.5% | 7.31% (active) | -44.6% (active) | 1.79% (active) | -0.399% (active) | 4.33% (active) | 6.73% (active) | 2.52% (active) | -12.5% (active) | -15% (active) | 11.5% | 14.6%
O=C1N/C(=N\c2nccs2)S/C1=C\c1ccc([N+](=O)[O-])cc1 | 16% | 17.2% | 34.1% | 9.41% (active) | 7.89% (active) | 17.6% | -8.09% (active) | 2.3% (active) | 12.5% | 6.49% (active) | 16.8% | 14.3% | 11.9% | 12.6% | 31.9% | 11.3% | 18.8% | 33.8% | -0.568% (active) | 11.9%
CC1CCc2c(sc3nc(SCC(=O)c4cccc(Br)c4)n(-c4ccccc4)c(=O)c23)C1 (stereo not given) | 41% | 21.6% | 54.9% | 64.8% | -25.5% (active) | 56.6% | 66% | 89.8% | 45.2% | 73.5% | 99.2% | 66.2% | 32.8% | 16.6% | -21.6% (active) | -60.6% (active) | 6.39% (active) | 114% | 35.3% | 28.6%
CN1C(=O)/C(=C/c2ccco2)S/C1=N/c1nccs1 | 93.8% | 103% | 97.4% | 99.4% | 111% | 98.1% | 98.9% | 86.7% | 97.7% | 112% | 108% | 91.8% | 100% | 80.9% | 130% | 100% | 91.7% | 107% | 96.8% | 107%
